PubChem BioAssay (Tox21)
Inconclusive results are not listed. Active and inactive are the calls of the source. Unless noted, calls follow the shape of the dose curve; as a rule, active = well fitted curve in the direction sought with a large enough effect in the repeat runs; inconclusive = weak or mixed curves; inactive = no such curve, though single readings can be large; an effect the other way counts as inactive or inconclusive. Positions of bridges follow the written chain, without caps; N, C: chain ends. Where a SMILES comes first, the peptide text is derived from it. Non-standard residues stand in square brackets, D forms with d. Residues, ends and D or L forms follow the SMILES beside them. hArg = N=C(N)NCCCC[C@H](N)C(=O)O; Mpa = O=C(O)CCS

How the values were obtained:
[1] = qHTS assay to identify small molecule HDAC inhibitors - cell viability counter screen (AID 1259365); also: series mostly up to about 92 µM; nearly all actives have a fitted effect of over 50% in size
In short: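 After overnight seeding at 1,500 cells per well, wild-type HCT-116 cultures took up compounds in DMSO for 2hr at 37 C. Viable cell content came from luminescence with CellTiter-Glo.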

[2] = qHTS assay to identify small molecule antagonists of the sonic hedgehog signaling (Shh) pathway - cell viability counter screen (AID 1259367); also: nearly all actives have a fitted effect of over 55% in size
In short: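 Cells: 3T3 Gli1-Luc, 2,000/well, 4 hr pre-incubation. Compounds in DMSO, then conditioned medium. Incubation 24 hr, 37C, 5% CO2. CellTiter-Fluor at 23 hr, 1 hr, fluorescence.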

[3] = qHTS assay to identify small molecule antagonists of the sonic hedgehog signaling (Shh) pathway (AID 1259369; calls by dose curve; also: nearly all actives have a fitted effect of over 45% in size)
In short: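 For antagonist detection, the reporter line received test compounds together with conditioned medium, incubated 24hr at 37 C, 5% CO2, then luminescence was recorded following 30min room-temperature luciferase reagent incubation.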

[4] = qHTS assay to identify small molecule agonists of the androgen receptor (AR) signaling pathway in the presence of an antagonist - cell viability counter screen (AID 1259379);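 also: MDA-kb2 human breast cancer cells carrying an MMTV luciferase reporter; series mostly up to about 92 µM; nearly all actives have a fitted effect of over 25% in size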
In short: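 Seed MDA-kb2 at 3,000 cells/well; incubate 5 hr, 37C, 0% CO2. Add nilutamide to 3.0uM final, then pin compounds at 15 concentrations. Incubate 16 hr. Add CellTiter-Fluor at 15 hr, read fluorescence after 1 hr.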

[5] = qHTS assay to identify small molecule agonists of the estrogen receptor beta (ER-beta) signaling pathway - cell viability counter screen (AID 1259380); also: nearly all actives have a fitted effect of over 30% in size
In short: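 CellTiter-Glo read, 30 min RT, same wells as bla assay; cells ER-beta-UAS-bla HEK293T; 16 hr compound, 37C; medium 2% charcoal-stripped FBS.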

[6] = qHTS assay to identify small molecule agonists of the sonic hedgehog signaling (Shh) pathway - cell viability counter screen (AID 1259366); also: nearly all actives have a fitted effect of over 50% in size
In short: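 Same-well cytotoxicity read. Gli1-Luc reporter 3T3 cells; compounds 24hr, 37C/5% CO2; CellTiter-Fluor fluorescence.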

[7] = qHTS assay to identify small molecule agonists of the sonic hedgehog signaling (Shh) pathway (AID 1259368; calls by dose curve;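 also: NIH/3T3-derived 3T3Gli1-Luc cells carrying a stable Gli1-driven firefly luciferase reporter; series mostly up to about 92 µM; nearly all actives have a fitted effect of over 15% in size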)
In short: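 A Gli1 transcriptional response element controlled firefly luciferase in 3T3Gli1-Luc cells. Compounds and a positive control were added 4 hr after plating, and cells were incubated a further 24 hr at 37 C before luminescence detection.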

[8] = target: Estrogen receptor beta (Homo sapiens) (UniProt Q92731); assay: qHTS assay to identify small molecule agonists of the estrogen receptor beta (ER-beta) signaling pathway (AID 1259377; active = well fitted activation curve with a large enough effect in the signal ratio in the repeat runs, not every such curve was filed as active; the % refers to the signal ratio)
Chain of Estrogen receptor beta (Homo sapiens) (Q92731 whole entry, looked up): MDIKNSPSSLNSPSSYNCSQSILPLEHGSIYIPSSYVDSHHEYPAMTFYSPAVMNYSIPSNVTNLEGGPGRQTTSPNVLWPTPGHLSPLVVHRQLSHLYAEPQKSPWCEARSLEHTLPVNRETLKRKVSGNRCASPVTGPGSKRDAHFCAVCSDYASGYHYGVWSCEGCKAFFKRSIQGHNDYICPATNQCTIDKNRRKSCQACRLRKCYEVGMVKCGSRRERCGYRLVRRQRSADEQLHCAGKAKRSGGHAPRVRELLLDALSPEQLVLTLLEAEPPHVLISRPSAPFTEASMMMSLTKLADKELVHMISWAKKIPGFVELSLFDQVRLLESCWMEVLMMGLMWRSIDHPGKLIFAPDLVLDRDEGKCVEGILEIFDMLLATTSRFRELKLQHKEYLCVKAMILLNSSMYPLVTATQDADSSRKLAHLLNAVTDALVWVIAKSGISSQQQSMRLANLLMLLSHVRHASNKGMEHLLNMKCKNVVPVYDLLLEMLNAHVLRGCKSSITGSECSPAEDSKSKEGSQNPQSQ
In short: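 Read-out: beta-lactamase FRET fluorescence. Cell line: ER-beta-UAS-bla HEK293T in 2% charcoal-stripped FBS. Exposure: 16 hr at 37C. Substrate step: 2 h at room temperature.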

[9] = target: Estrogen receptor beta (Homo sapiens) (UniProt Q92731); assay: qHTS assay to identify small molecule antagonists of the estrogen receptor beta (ER-beta) signaling pathway (AID 1259378; active = well fitted inhibition curve with a large enough effect in the signal ratio in the repeat runs, not every such curve was filed as active; the % refers to the signal ratio)
In short: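 Antagonist mode: compounds added to beta-lactamase reporter HEK293T ER-beta-UAS cells stimulated with E2 (1nM final), 16 hr at 37C. LiveBLAzer B/G FRET substrate, 2 hours room temperature, fluorescence read-out.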
% is scaled to controls: 0 for no effect and ±100 for the full control effect.

OC1(c2ccc(Cl)cc2)CCNCC1
inactive: outcome [1] | outcome [2] | Potency [3] | outcome [4] | outcome [5]

CCCCCCCCCCCCCCCCCC#N
inactive: outcome [1] | outcome [6] | outcome [2] | Potency [3] | outcome [4]

NC(=O)[C@@H]1CSSCCC(=O)N[C@@H](CCCCN=C(N)N)C(=O)NCC(=O)N[C@@H](CC(=O)O)C(=O)N[C@@H](Cc2c[nH]c3ccccc23)C(=O)N2CCC[C@H]2C(=O)N1 ([Mpa][hArg]GDWPC-NH2; disulfide 1-7)
inactive: outcome [1] | outcome [6] | outcome [2] | Potency [3] | outcome [4] | outcome [5]

C/C(CC(C)C)=N\O
inactive: outcome [1] | outcome [6] | outcome [2] | outcome [7] | Potency [3] | Potency [8] | outcome [4] | outcome [5]

NCCOCCN
inactive: outcome [1] | outcome [6] | outcome [2] | outcome [7] | Potency [3] | outcome [4] | outcome [5]

CC1CCc2c(N3CCC(O)CC3)c(F)cc3c(=O)c(C(=O)O)cn1c23 (stereo unspecified)
inactive: outcome [1] | outcome [6] | outcome [2] | outcome [7] | Potency [3] | outcome [4]

c1ccc(B(c2ccccc2)c2ccccc2)cc1
inactive: outcome [1] | outcome [2] | outcome [7] | Potency [3] | outcome [4]

c1ccc2c(CC3=NCCN3)cccc2c1
inactive: outcome [1] | outcome [2] | outcome [7] | outcome [4]

COC(=O)CCCCC(=O)O
inactive: outcome [1] | outcome [6] | outcome [2] | outcome [7] | Potency [3] | outcome [4] | outcome [5]

O=C1c2ccccc2C(=O)c2cc(Cl)ccc21
inactive: activity change, negative = cytotoxicity [1] 6.08% [at 8.39 µM] | viability change, negative = cytotoxic [6] 3.28% [at 8.39 µM] | viability change, negative = cytotoxic [2] 1.09% [at 8.39 µM] | activation [8] 7.82% [at 8.39 µM] | activity, negative = inhibition [9] 3.18% [at 8.39 µM] | activity change, negative = cytotoxicity [4] 0.449% [at 8.39 µM] | activity change, negative = cytotoxicity [5] 1.14% [at 8.39 µM]

CC(C)NCC(O)c1ccc2ccccc2c1 (stereo unspecified)
inactive: outcome [1] | outcome [6] | outcome [2] | outcome [7] | Potency [8] | Potency [9] | outcome [4] | outcome [5]

CC(O)COC(C)(C)C (stereo unspecified)
inactive: outcome [1] | outcome [2] | outcome [7] | outcome [4] | outcome [5]

COc1cc2c(cc1OC)CN(C(=O)[C@H](C)N[C@@H](CCc1ccccc1)C(=O)O)[C@H](C(=O)O)C2
inactive: outcome [1] | outcome [2] | outcome [7] | Potency [3] | outcome [4] | outcome [5]

CC1c2ccccc2CN1NC(=O)c1ccc(Cl)c(S(N)(=O)=O)c1 (stereo unspecified)
inactive: outcome [1] | outcome [2] | outcome [7] | Potency [3] | Potency [9] | outcome [4] | outcome [5]

O=C1OCCO1
inactive: outcome [1] | outcome [6] | outcome [2] | outcome [7] | Potency [3] | outcome [4] | outcome [5]

CC(S)C(C)S (stereo unspecified)
inactive: outcome [1] | outcome [6] | outcome [2] | outcome [7] | Potency [3] | Potency [9] | outcome [4] | outcome [5]

CCCC(=O)Nc1ccc(OCC(O)CNC(C)C)c(C(C)=O)c1 (stereo unspecified)
inactive: outcome [1] | outcome [6] | outcome [2] | outcome [7] | Potency [3] | Potency [8] | outcome [4] | outcome [5]

CC(=O)O[C@@H]1CC2CCC1(C)C2(C)C (stereo partly specified)
inactive: outcome [1] | outcome [6] | outcome [2] | outcome [7] | Potency [3] | Potency [9] | outcome [4] | outcome [5]

CC(=O)N[C@@H](CO)C(=O)N[C@@H](CC(=O)O)C(=O)N[C@@H](CCCCN)C(=O)N1CCC[C@H]1C(=O)O (Ac-SDKP-OH)
inactive: outcome [1] | outcome [2] | outcome [7] | Potency [3] | outcome [4]

CCn1cc(C(=O)O)c(=O)c2cnc(N3CCCC3)nc21
inactive: activity change, negative = cytotoxicity [1] 0.53% [at 8.39 µM] | viability change, negative = cytotoxic [6] -0.379% [at 8.39 µM] | viability change, negative = cytotoxic [2] -1.09% [at 8.39 µM] | activity change [7] 1.04% [at 8.39 µM] | activity change, negative = inhibition [3] 29.2% [at 8.39 µM] | activation [8] 4.52% [at 8.39 µM] | activity change, negative = cytotoxicity [4] 0.387% [at 8.39 µM]

N#Cc1ccccc1O
inactive: outcome [1] | outcome [6] | outcome [2] | outcome [7] | Potency [3] | outcome [4] | outcome [5]

NCC1(Cc2noc(=O)[nH]2)CCCCC1
inactive: outcome [1] | outcome [6] | outcome [2] | outcome [7] | Potency [8] | Potency [9] | outcome [4] | outcome [5]

CC(C)CCOC(=O)c1ccccc1
inactive: outcome [1] | outcome [6] | outcome [2] | outcome [7] | Potency [3] | outcome [4]

O=C=NCC1CCCC(CN=C=O)C1 (stereo unspecified)
inactive: outcome [1] | outcome [6] | outcome [2] | outcome [7] | Potency [3] | Potency [8] | outcome [4] | outcome [5]

CN(C)C(C)(C)CO
inactive: outcome [1] | outcome [6] | outcome [2] | outcome [7] | Potency [3] | outcome [4] | outcome [5]

CC(Oc1cc(Cl)ccc1Cl)C(=O)O (stereo unspecified)
inactive: outcome [1] | outcome [2] | Potency [3] | Potency [9] | outcome [4] | outcome [5]

CC(=O)CC(=O)Nc1ccc(C)cc1C
inactive: outcome [1] | outcome [6] | outcome [2] | outcome [7] | Potency [9] | outcome [4]

C=CC(=O)OCC1CCCO1 (stereo unspecified)
inactive: outcome [1] | outcome [2] | outcome [7] | outcome [4]
